RecA splice inh: inhibitors of M. tuberculosis RecA intein splicing. AID 2221. P9WHJ3. inhibition, % (test concentration not listed). 290,000 compounds, 0.75% hits. cell-free RecA intein splicing, fluorescence; in the data active means inhibition above about 30%
SSB-PriA inh: K. pneumoniae PriA-SSBct interaction inhibition; 430,000 compounds, 0.6% hits; AID 1272365; inhibition, % at 33 µM; AlphaScreen SSBct-PriA binding, biotinylated peptide; in the data active means inhibition mostly above about 37%, no sharp cut-off; inactive means mostly below about 20%
PrPC surface inh: inhibitors of human cell surface prion protein PrPC. 370,000 compounds, 0.43% hits. TR-FRET read-out. inhibition, % at 13.8 µM; in the data active means inhibition above about 24%
BJeLR lethal: kills HRASV12-expressing BJeLR cells; inhibition, % (concentration not given with the values); BJeLR (HRASV12) viability, CellTiter-Glo ATP luminescence, 48 h; 300,000 compounds, 0.17% hits; AID 1554; in the data active means inhibition above about 50%
PfHsp40 yeast: restores yeast growth despite PfHsp40 toxicity; 340,000 compounds, 0.68% hits; S. cerevisiae expressing PfHsp40, growth rescue, ATP luminescence; growth rescue, % at 12.5 µM; in the data active means growth rescue above about 28%, passing the limit was not always enough;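 further: yeast W303a lacking pdr1 and pdr3 grown in galactose medium; growth measured after three days at 30 °C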
PrP UTR inh: inhibition of PrP 5' UTR reporter expression; cell-based PrP 5' UTR mRNA reporter, plate reader; inhibition, % (no concentration beside the values); 340,000 compounds, 0.35% hits; in the data active means inhibition above about 52%
PrPC TRFRET cf: confirmation of inhibitors of cell surface human prion protein; shares compounds with PrPC surface inh; cell surface PrPC level, TR-FRET; inhibition, % at 13.8 µM; 1,500 compounds, 65% hits; AID 743200; in the data active means inhibition above about 25%
LD9 cytotox: LD9 cell cytotoxicity, PrPc inhibitor counter-screen | shares compounds with PrPC surface inh | LD9 cells cytotoxicity, luminescence viability | inhibition, % at 13.8 µM | 1,500 compounds, 29% hits | AID 743201; in the data active means inhibition above about 9.5%
Hits are given with their value; - = inactive; . = no result shown. Hits are enriched below; roughly 1.9% of the tested compounds scored in any of these assays.

SMILES	RecA splice inh	SSB-PriA inh	PrPC surface inh	BJeLR lethal	PfHsp40 yeast	PrP UTR inh	PrPC TRFRET cf	LD9 cytotox
CCSCCOC(=O)C1=C(C)N(C)C(=O)NC1c1cc(OC)ccc1OC (stereo unspecified)	-	-	43	-	-	-	30	-
Cc1ccc(NC(=O)N(C2=NCCC2)c2cccc(C)c2C)cc1	.	-	.	.	.	.	.	.
COc1ccc(C(N)c2csc(NC(=O)Nc3ccccc3C(C)(C)C)n2)cc1 (stereo unspecified)	.	.	30	.	.	.	-	-
Cc1cc2ccccc2n1CCNC(=O)Cc1cccc2ccccc12	-	-	41	-	-	-	-	-
O=C(CCl)Nc1cccc(OC(F)F)c1	.	-	.	.	.	.	.	.
CCC(=O)NC(c1ccc(Cl)cc1Cl)c1ccc2cccnc2c1O (stereo unspecified)	-	-	28	-	122	-	-	25
C=C1C(=O)O[C@@H]2C[C@@H](C)[C@@H]3C=CC(=O)[C@@]3(C)[C@@H](OC(C)=O)[C@H]12	-	-	95	-	.	.	104	34
Cn1c(-c2nc(C(=O)NN3CCOCC3)cs2)cc2ccccc21	.	-	.	.	.	.	.	.
Cc1cc(C)cc(NC(=O)CCCOc2ccc(Cl)cc2)c1	.	-	.	.	.	.	.	.
Cc1ccc2nc3c(c(Nc4cccc(O)c4)c2c1)CCC3	-	-	25	-	-	-	-	16
C=CCN1C(=O)C(C)(C)COc2cc(NC(=O)Cc3ccc(OCC)cc3)ccc21	.	-	.	.	.	.	.	.
Cc1cc(C)cc(OCCNS(=O)(=O)c2cccc(C(F)(F)F)c2)c1	.	-	.	.	.	.	.	.
CC(C)c1ccc(-n2c(-c3ccccc3)c[n+]3c2CCc2ccccc2-3)cc1	-	-	41	-	-	-	50	37
COc1cc2nc(CN3CC=C(c4ccccc4)CC3)[nH]c(=O)c2cc1OC	.	-	24	-	-	-	47	25
O=C1N(CC(=O)N2CCc3ccccc32)CCN1Cc1ccc(Cl)cc1	-	-	45.7	-	-	-	-	-
Cc1ccc(-n2nnnc2CNC(=O)C2CCCC2)cc1C	.	-	.	.	.	.	.	.
Cc1ccc(OCc2nc3ccccc3n2C(C)C(=O)Nc2c(C)cccc2C)cc1 (stereo unspecified)	.	.	33	.	.	.	26	-
Cn1nc(C(=O)NCc2cccs2)ccc1=O	.	-	.	.	.	.	.	.
COc1cc2cc(Br)cc(Br)c2nc1C	-	-	63	-	-	-	89	-
O=C(c1csc(-c2ccccc2)n1)N1CCC(Oc2ccc(C(F)(F)F)cn2)CC1	.	-	.	.	.	.	.	.
CC(C)(C)c1ccc(OCCC(=O)Nc2cccc(S(=O)(=O)N3CCOCC3)c2)cc1	-	-	25	-	-	-	-	-
C#CCOc1ccc(/C=C2/C(=O)N(c3ccc(S(N)(=O)=O)cc3)N=C2C)cc1OC	.	.	-	.	.	.	.	.
COc1ccccc1OCC(=O)OC1CN(c2nc3c(C(F)(F)F)cccc3s2)C1	.	-	.	.	.	.	.	.
CN(C)S(=O)(=O)c1cccc(-c2nn(-c3ccccc3)cc2/C=C(/C#N)C(=O)NCc2ccco2)c1	-	-	29	-	-	-	-	-
O=C(COc1ccccc1F)NCC1CCN(c2ncccn2)CC1	.	-	.	.	.	.	.	.
SMILES	RecA splice inh	SSB-PriA inh	PrPC surface inh	BJeLR lethal	PfHsp40 yeast	PrP UTR inh	PrPC TRFRET cf	LD9 cytotox
Cc1ccc(NC(=O)CSc2ncnc3ccccc23)cc1S(=O)(=O)N1CCOCC1	-	-	61	-	-	-	55	-
CCOCC(=O)Nc1c(C(=O)Nc2ccc(C)c(C)c2)oc2ccccc12	.	-	.	.	.	.	.	.
C[C@H]1COc2c3ccc(I)cc3nn21	.	.	47	.	.	.	70	-
CSc1ccc(-c2sc(Nc3ccccc3)n[n+]2-c2ccccc2)cc1	-	-	.	-	-	-	.	.
CN1CCCc2cc(CCNC(=O)Cc3ccc(F)cc3)ccc21	.	-	.	.	.	.	.	.
COC(=O)c1ccc(C(c2c(N)n(CC(C)C)c(=O)[nH]c2=O)N2CCN(c3ccccc3)CC2)cc1 (stereo unspecified)	-	-	30	-	-	-	-	10
COc1ccc(C(=O)Nc2cccc(C(=O)NCc3ccco3)c2)cc1	-	-	27.1	-	-	-	-	-
N=C1C(c2ccccc2)=C(O)CN1c1ccccc1	-	-	29	-	-	-	-	-
Cn1c(=O)c2cc(NC(=O)NCc3ccccc3)ccc2n1Cc1cccc(C(F)(F)F)c1	.	.	25	.	.	.	-	-
Cc1ccc(C=NNc2cn[nH]c(=O)n2)o1	.	-	.	.	.	.	.	.
COc1ccccc1Oc1ccc2c(c1)C(=O)N(CC1CCCO1)C2=O (stereo unspecified)	.	-	47	-	-	-	-	-
CCOC(=O)C(C)Sc1nc(-c2cccs2)ccc1C#N (stereo unspecified)	-	-	28	-	-	-	43	-
COc1ccc2c(c1)C(=O)N(c1ccccc1OC)C(=O)C2	-	-	-	-	-	-	.	.
CCOc1cc(C2C(C#N)=C(N)Oc3n[nH]c(-c4ccncc4)c32)cc([N+](=O)[O-])c1O (stereo unspecified)	-	-	-	-	-	-	.	.
